Laboratory results taken from PubChem BioAssay AID504832 (National Center for Advancing Translational Sciences (NCATS), 2011).
Several values for one entry are separate records, joined by “and”; a condition that tells them apart may be missing. Equal entries are not always repeated. In all, about 310,000 compounds went through this assay and about 18,000 (5.8%) were called active. Entries that show only a call come without a potency. Another 22% or so got no clear call; they are omitted. Calls follow the shape of the dose curve; as a rule, active = well fitted inhibition curve with a large enough effect; inconclusive = small, poorly fitted or top-dose-only effect, or another doubt; inactive = no such curve, though single readings can be large or run the other way. This excerpt belongs to a sample that is enriched for actives. Some compounds were tested as several samples or in several runs, with calls that do not always agree.

Assay: Primary qHTS for delayed death inhibitors of the malarial parasite plastid, 48 hour incubation
Details: P. falciparum luciferase growth in erythrocytes; series mostly up to 28.7 µM
Procedure, shortened: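 Firefly luciferase activity from engineered P. falciparum reports growth; inhibitors lower the luminescent signal. Cultures contained 2% hematocrit erythrocytes at 0.1% final parasitemia.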
Potency is read from the fitted curve at half-maximal effect.

Row | Compound | Potency | activity change, negative = inhibition
1 | COc1cc(/C=N/NC(=O)Cc2ccccc2)cc(OC)c1OC | inactive | 
2 | O=C(CCCn1c(=O)[nH]c2cc(Cl)ccc2c1=O)NCCN1CCN(c2ccccc2)CC1 | inactive | 
3 | COc1cccc(/C=C/C(=O)OCC(=O)N2CCN(c3ccccc3)CC2)c1 | inactive | 
4 | CC1CN(C(=O)CCC(=O)NC2CCN(Cc3ccccc3)CC2)c2ccccc2O1 (stereo unspecified) | inactive | 
5 | Cc1nnc(N/N=C/C2CC=CCC2)[nH]c1=O (stereo unspecified) | inactive | 
6 | CC1(C)O[C@H]2CC(=O)OCC23[C@H]2CC[C@@]4(C)[C@H](c5ccoc5)OC(=O)[C@H]5O[C@]54[C@]2(C)C(=O)C[C@@H]13 (stereo partly specified) | inactive | 
7 | O=C(NCc1ccco1)c1ccc([N+](=O)[O-])cc1Cl | inactive | 
8 | CC1Cc2ccccc2N1S(=O)(=O)c1cccc(C(=O)NCC(c2ccco2)N2CCCC2)c1 (stereo unspecified) | 11.7 µM (active) | 
9 | CCOc1ccc2c(c1)c(=O)c(S(=O)(=O)c1ccc(C)cc1)cn2CC | inactive | 
10 | O=C(CN1C(=O)CSC1=O)N1CCCC(Nc2ccc(F)cc2)C1 (stereo unspecified) | inactive | 
11 | O=C(/C=C/c1ccccc1[N+](=O)[O-])OCC(=O)N1CCCC1 | inactive | 
12 | CC(C)c1ccccc1OCC(O)CN(CC(O)COc1cccc2ccccc12)C(C)C (stereo unspecified) | 1.65 µM (active) | 
13 | COc1cccc(CSc2nc3nc(C)cc(C)n3n2)c1 | inactive | 
14 | COC(=O)c1c(NC(=O)c2ccc(S(=O)(=O)N3CCOCC3)cc2)sc2c1CCN(C(C)C)C2 | 11.7 µM (active) | 
15 | Cc1nn(Cc2ccccc2)c(C)c1C(=O)NCCN1C(=O)S/C(=C\c2ccc(F)cc2)C1=O | inactive | 
16 | Cc1cc(C)c(S(=O)(=O)c2cc(F)ccc2C)c(=O)[nH]1 | inactive | 
17 | CCc1ccc(-c2cc(C)no2)cc1S(=O)(=O)NCCc1ccc(S(N)(=O)=O)cc1 | inactive | 
18 | O=C(Nc1ccccc1Cl)Nc1cccc2cccnc12 | inactive | 
19 | Cc1cc(CNC(=O)C2CCC(=O)N(CCc3ccc(Cl)cc3)C2)no1 (stereo unspecified) | inactive | 
20 | COc1ccccc1N1CC(C(=O)Nc2nnc(SCC(=O)NC(C)C)s2)CC1=O (stereo unspecified) | inactive | 
21 | Cc1nc(S(=O)(=O)c2ccc(Br)cc2)nc2c1CCC2 | inactive | 
22 | CN1C(C(=O)NCC2CC2)CC2Cn3c(nc4ccccc43)C21 (stereo unspecified) | inactive | 
23 | O=C(NCC(=O)N1CCN(c2ncc(C(F)(F)F)cc2Cl)CC1)c1ccc(Br)o1 | inactive | 
24 | CC1=NN(/C(=N\c2nnc(C)s2)Nc2ccccc2)[C@H](c2ccc(C)cc2)S1 | 8.28 µM (active) | 
25 | O=c1c2c(-c3ccccc3)ccnc2[nH]n1-c1ccccc1 | inactive | 
26 | COc1cccc(-c2ccc3c(c2)S(=O)(=O)c2cccc(C(=O)O)c2C3=O)c1OC | inactive | 

Row | Compound | Potency | activity change, negative = inhibition
27 | CCc1nc(N2CCN(c3nc(C)cc(C)n3)CC2)c2oc3ccccc3c2n1 | inactive | 
28 | Cc1ccc(S(=O)(=O)Cc2cc(-c3ccc(Cl)cc3)no2)cc1 |  | -33.3% [at 5.75 µM] (inactive)
29 | CCOC(=O)CNc1nc(Cl)nc(Nc2ccc(OC)cc2OC)n1 | inactive | 
30 | CS(=O)(=O)c1ccccc1C(=O)Nc1ccc2sccc2c1 | inactive | 
31 | COCC1CCN(C(=O)C2CCC(=O)N(CC3CCCCC3)C2)CC1 (stereo unspecified) | inactive | 
32 | Cc1ccc(-c2csc(NNC(=O)c3ccccc3)n2)cc1 | 2.33 µM (active) | 
33 | N/C(=N\OC(=O)/C=C/c1ccccc1)c1ccc(Br)cc1 | inactive | 
34 | Cc1ccc(S(=O)(=O)N2CC(C)N(S(C)(=O)=O)C2)cc1 (stereo unspecified) | inactive | 
35 | COC(=O)c1sc(N2CCN(Cc3ccccc3)CC2)nc1N |  | -6.08% [at 0.00184 µM] (inactive)
36 | COc1ccc(NC(=O)C2CCN(S(=O)(=O)c3ccc4[nH]c(=O)oc4c3)CC2)c(OC)c1 | inactive | 
37 | Cc1sc2ncn(CC(=O)NCCN(C)C)c(=O)c2c1S(=O)(=O)N1CCC(C)CC1 | inactive | 
38 | Cc1ccc(C(=O)C[n+]2cc(-c3ccccc3)n3c2CCCCC3)cc1 | 1.85 µM (active) | 
39 | CCCCN(C(=O)CCNC(=O)NC12CC3CC(CC(C3)C1)C2)c1c(N)n(CCCC)c(=O)[nH]c1=O | 13.1 µM (active) | 
40 | Cn1c(SCC(=O)Nc2ccc(N3CCOCC3)cc2)nnc1C(F)(F)F | inactive | 
41 | O=C(c1ccc2nc(N3CCOCC3)sc2c1)N1CCN(c2ccc(Cl)cc2)CC1 | inactive | 
42 | Cc1nnc(NC(=O)c2ccc3nccnc3c2)s1 | inactive | 
43 | COC(c1ccccc1)(c1ccccc1)C(Oc1nc(C)cc(C)n1)C(=O)O (stereo unspecified) | inactive and 11.7 µM (active) | 
44 | CCC(CC)C(=O)Nc1c2c(nn1-c1ccc(C)cc1)CS(=O)(=O)C2 | inactive | 
45 | Cc1cc(C(=O)CCC(=O)NNC(=O)c2ccccc2O)c(C)s1 | inactive | 
46 | CCCc1cc(=O)oc2c(C)c(OCC(=O)N3CCC(C(=O)O)CC3)ccc12 | inactive | 
47 | OC(COc1ccc(F)cc1Cl)CN1CCc2ccccc2C1 (stereo unspecified) | inactive | 
48 | COc1cccc(-c2cc3nc4c(c(N5CCC6(CC5)OCCO6)n3n2)CCCC4)c1 | 2.94 µM (active) | 
49 | COc1ccc(NC(=O)CSc2nc3ccccc3c(=O)n2C)cc1 | 9.28 µM (active) | 
50 | CCOc1ccc(-c2noc(CCC(=O)NC3CCCC3)n2)cc1OC | inactive | 
51 | COc1ccc(C(=O)COC(=O)CNC(=O)c2cccs2)cc1Br | inactive | 
